Assay outcomes from PubChem.
TGFb SMAD3 inh = TGF-b pathway inhibition. Potency, µM (doses to about 46.1 µM), inactives show at the highest dose activity, negative = inhibition, usual class: inhibitors. 1.2% of 410,000 active. HepG2 CAGA-GFP TGF-b/SMAD3 reporter, GFP fluorescence, 18 h; TGF-beta stimulated, 500 pg/mL final; note: % is set by controls: 0 for no effect and ±100 for the full control effect; nearly all actives have a fitted effect of over 65% in size
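GFP signal (ex488/em500-530) from TGF-beta-stimulated HEPG2 CAGA-GFP cells, 500 pg/mL final, 18 h at 37 degrees C in DMEM plus 1% FBS, normalized to unstimulated and DMSO-stimulated controls.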
DT40 TDP1 no CPT = qHTS for Inhibitors of human tyrosyl-DNA phosphodiesterase 1 (TDP1): qHTS in cells in absence of CPT; DT40 Tdp1-/- hTDP1 cells, no CPT, ATP luminescence, 48 h; Potency, µM (highest dose often 46.2 µM), without a hit: at the highest dose activity change, negative = growth inhibition, actives largely listed as inhibitors; 15% of 420,000 active; note: % is set by controls: 0 for no effect and ±100 for the full control effect; nearly all actives have a fitted effect of over 55% in size
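Chicken DT40 Tdp1-/- cells complemented with human TDP1, screened without camptothecin (DMSO vehicle only), 400 cells/well. Compounds pin-transferred, cells incubated at 37 °C for at least 48 hr. Growth read as ATP-dependent luminescence (CellTiter-Glo, 30 min at RT).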
HepG2 viability = HepG2 cytotoxicity, counter-screen for TGF-b inhibitors | HepG2 CAGA-GFP viability, ATP luminescence, 18 h | Potency, µM (series often up to 46.1 µM), for the others: top-dose activity change, negative = cytotoxicity, usual class: cytotoxic | 0.76% of 410,000 active
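CellTiter-Glo luminescence gave cytotoxicity after 18 hours at 37 degrees C. The cells were HepG2 CAGA-GFP in 1% FBS DMEM, stimulated with 500 pg/mL TGF-beta after compound addition. %Activity was normalised to no-cell wells (complete cell-killing) and DMSO (no toxicity), and curves were fitted and classified.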
ATXN2 expr inh = reduces ATXN2 reporter expression in HEK-293 cells; HEK-293 ATXN2-luciferase reporter, luminescence, 24 h; Potency, µM (series often up to 57 µM), for inactives: top-dose activity change, negative = inhibition, actives largely listed as inhibitors; 0.72% of 360,000 active; AID 1745845; note: % is set by controls: 0 for no effect and ±100 for the full control effect; nearly all actives have a fitted effect of over 55% in size
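qHTS (up to 57 uM final) was run with 24 h compound exposure of reporter cells at 37 °C. Each well was multiplexed: SteadyGlo luminescence measured ATXN2-luciferase expression after a fluorogenic Gly-Phe-AFC viability readout (25 uM final).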
ATXN viability = reduces viability in counter-screen for ATXN expression inhibitors; S2 cells (HEK-293 line with an ATXN2-luciferase reporter) viability, CellTiter-Fluor protease fluorescence, 24 h; Potency, µM (titrated, usually from 56.7 µM), usual class: cytotoxic; 0.49% of 400,000 active; note: nearly all actives have a fitted effect of over 40% in size
TDP1 cell CPT = DT40-hTDP1 cell growth loss with CPT; chicken DT40 Tdp1-/-;hTDP1 cells + 20 nM CPT, ATP luminescence, 48 h; Potency, µM (top dose mostly 46.2 µM), for inactives: at the top dose activity change, negative = growth inhibition, actives largely listed as inhibitors; 12% of 420,000 active; AID 686979; note: % is set by controls: 0 for no effect and ±100 for the full control effect; nearly all actives have a fitted effect of over 55% in size
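Chicken DT40 Tdp1-/- cells stably complemented with human TDP1 were seeded at 400 cells/well in medium containing 20 nM camptothecin, exposed to pin-transferred compounds, and grown at 37 °C for at least 48 hr. Viability was read as ATP luminescence.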
An asterisk follows results filed as active; i = inactive; u = inconclusive; x = not tested or not shown; ! = not confirmed by another sample. Shown are actives, neighbours in structure and some others; about 17% of the full set was active somewhere. Calls come from the whole dose curve; as a rule, active = well fitted curve in the direction sought with a large enough effect; inconclusive = small, poorly fitted or top-dose-only effect, or another doubt; inactive = no such curve, though single readings can be large; an effect the other way counts as inactive or inconclusive. Potency is the fitted concentration of half-maximal effect.

SMILES	TGFb SMAD3 inh	DT40 TDP1 no CPT	HepG2 viability	ATXN2 expr inh	ATXN viability	TDP1 cell CPT
Cc1ccc(Nc2ccc(N3CCN(C(=O)c4cccc([N+](=O)[O-])c4)CC3)nn2)cc1	u	16µM*	19%	x	x	u
CCc1nc2ccc(C(=O)NCCCN3CCCC3=O)cn2c1N(C)Cc1ccc(OC)cc1	-3%	u	3%	11%	i	16µM*
CC(C)(C)NC(=O)c1cc([N+](=O)[O-])ccc1N1CCCCC1	-1%	u	2%	2%	i	-13%
FC(F)(F)c1ccc(-c2noc(-c3ccccc3Br)n2)cc1	u	u	-28%	x	x	16µM*
CCc1ccccc1Nc1nc(N)nc(COC(=O)CCC(=O)c2ccc(F)cc2)n1	-17%	-11%	-39%	89%	i	-10%
O=C1c2cccc3cccc(c23)C(=O)N1CCO	2%	-11%	-1%	x	i	2%
CC1CCN(S(=O)(=O)c2ccc3c(c2)C(=NO)c2cc(S(=O)(=O)N4CCC(C)CC4)ccc2-3)CC1	8.9µM*	0.73µM*	1.3µM*	3.5µM*	3.2µM*	0.65µM*
CCN(Cc1ccccc1)c1ccc(/C=N/NC(=S)NC(C)C)cc1	-45%	2.9µM*	7%	3%	i	2.6µM*
C[C@H](N)CCCP(=O)(O)O	x	-8%	x	x	x	-6%
CC(=O)Nc1ccc(Nc2nc(C)nc3c2nnn3Cc2ccccc2Cl)cc1	4%	16µM*	1%	u	i	-16%
COCCN(C(=O)COC(=O)c1cnc(C)cn1)c1c(N)n(Cc2ccccc2)c(=O)[nH]c1=O	0%	4%	-1%	-9%	i	10%
CC(C)(C)NCc1cc(Cl)ccc1OCc1cccs1	5%	u	-30%	-16%	i	15µM*
CCN1CCN(Cc2ccc(NC(=O)c3cc(NC(=O)c4cc(C)on4)cc(OC)c3)cc2C(F)(F)F)CC1	u	16µM*	-37%	u	u	15µM*
COc1cc(NC(=O)CNC(c2ccccc2)c2ccccc2)cc(OC)c1OC	u	21µM*	-27%	-15%	i	26µM*
CCn1c(SCC(=O)N2CCCc3ccccc32)nc2cccnc21	-2%	18µM*	-46%	-9%	i	u
COc1ccc(CCNC(=O)c2ccc3nc(N4CCCCC4)sc3c2)cc1OC	-6%	21µM*	-28%	u	u	18µM*
COCc1cccc(-c2csc(C(O)c3ccccc3)n2)c1 (stereo unspecified)	2%	u	-1%	29%	i	u
CCOc1ccc(CCNC(=O)c2cc(-c3ccccc3)c(N3CCOCC3)s2)cc1OCC	u	3.3µM*	0%	x	i	u
CN(c1ccccc1)S(=O)(=O)c1cccc(NC(=O)c2cncc(Br)c2)c1	u	u	-10%	-33%	i	u
O=C(CN1CCN(C(c2ccccc2)c2ccccc2)CC1)N1N=CCC1c1ccccc1 (stereo unspecified)	-31%	-26%	-49%	-3%	i	-2%
CCCN1CCN(C(=O)c2ccc(S(=O)(=O)N(C)c3ccccc3OC)cc2)CC1	1%	-4%	1%	x	i	u
CCCN(CCC)C(=O)Cn1c(=O)n(-c2ccc(OC)cc2OC)c(=O)c2c3c(sc21)CCC3	-8%	u	5%	6%	i	-3%
COC(=O)CN1C(C(=O)c2ccccc2)=C(OC(=O)c2ccc(F)cc2)c2ccccc2S1(=O)=O	u	-23%	-30%	14%	u	16µM*
O=C(NCc1ccco1)c1ccc2nccnc2c1	-4%	-9%	4%	0%	i	-3%
Cn1c(Cn2cnc([N+](=O)[O-])n2)nnc1SCC(=O)Nc1ccccc1	-29%	-7%	-32%	-19%	i	5%
SMILES	TGFb SMAD3 inh	DT40 TDP1 no CPT	HepG2 viability	ATXN2 expr inh	ATXN viability	TDP1 cell CPT
Cc1cc(CNC(=O)COc2cc(F)ccc2[N+](=O)[O-])c2ccccc2n1	-2%	12µM*	-10%	3%	i	12µM*
CCc1ccc(NC(=O)CNC(=O)Cn2c(C)cc3ccccc3c2=O)cc1	5%	-2%	0%	16%	i	-1%
CC(=O)N1c2ccc(S(=O)(=O)N3CCCC3)cc2CC1C(=O)Nc1cc(C)cc(C)c1 (stereo unspecified)	-20%	23µM*	-38%	x	i	u
COc1ccc2ccccc2c1CN1CCc2nnc(CNC(=O)c3cccc(F)c3)n2CC1	x	-24%	x	x	i	12%
COC(=O)[C@@]12C[C@@H](CC(=O)NCCCN3CCCC3=O)C(=O)N(Cc3ccco3)C1=CCC(C)(C)C2	x	21%	x	x	x	1%
CCOc1ccc(-c2nnc(-c3ccncc3)o2)cc1	-2%	u	-24%	0%	i	21µM*
CN(CC(=O)Nc1ccc(Cl)c(Cl)c1)C(=O)CC1OC(=O)c2ccccc21 (stereo unspecified)	13%	u	2%	8%	u	-4%
CC(CCc1ccccc1)NC(=O)C1CCCN(c2nnc(-n3cccc3)s2)C1 (stereo unspecified)	-22%	u	-35%	2%	i	18µM*
Nc1n[nH]c(N)c1N=Nc1ccc(Cl)cc1Cl	-3%	14%	4%	18%	u	1%
CCC(C)Nc1ccc(NC(C)CC)cc1 (stereo unspecified)	11µM*!	-86%	13µM*!	u	x	4.1µM*
Cn1c(=O)c2sccc2n(Cc2cccc(Br)c2)c1=O	3%	u	1%	-21%	i	12µM*
CN(C)CCNc1nc2sc3c(c2c(=O)n1-c1ccccc1)CCCCC3	-18%	u	14µM*	-25%	i	2%
O=C(Nc1cc(C(=O)N2CCN(CCO)CC2)c2c(c1)ncn2C1CCCC1)c1ccccc1	x	-10%	x	x	i	18%
